Screening results deposited in PubChem by National Center for Advancing Translational Sciences (NCATS).
An excerpt weighted towards active compounds, which were near 10% of everything screened.
Six1-Eya2 inh – blocks human Six1 binding to Eya2 | AID 651725 | Q15475+O00167 | actives 0.56% (n = 360,000) | AlphaScreen GST-Six1/His-Eya2 binding, biochemical; active compounds read low | activity change, % (no concentration beside the values); in the data active = activity change below about -65%; inconclusive = mostly about -30% to -63%
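AlphaScreen luminescence read after one hour at 37 °C in darkness. Pin-transferred compounds met GST-Six1 and His-Eya2 protein (5X stock 250 nM/500 nM) plus glutathione donor and Ni-chelate acceptor beads (5X, 50 ug/mL).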
JMJD2A Tudor inh – JMJD2A Tudor domain (human) inhibition; O75164; AlphaScreen JMJD2A-Tudor / H3K4me3 peptide binding; Potency, µM (series often up to 114 µM), actives largely listed as inhibitors; actives 4.4% (n = 390,000); AID 504339; also: nearly all actives have a fitted effect of over 50% in size
HP1b chromo inh – blocks HP1-beta chromodomain binding to methylated histone tails; AlphaScreen HP1-beta / biotin-H3K9me3 peptide binding; Potency, µM (series often up to 114 µM), hits mostly inhibitors; actives 0.56% (n = 390,000); AID 540317; also: nearly all actives have a fitted effect of over 70% in size
Target sequence (P83916 whole entry, looked up): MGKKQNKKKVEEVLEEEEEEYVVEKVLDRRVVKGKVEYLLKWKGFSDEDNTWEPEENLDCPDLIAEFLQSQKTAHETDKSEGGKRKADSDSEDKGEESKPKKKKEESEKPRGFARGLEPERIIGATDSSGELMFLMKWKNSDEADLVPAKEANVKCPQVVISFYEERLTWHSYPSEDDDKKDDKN
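HP1-beta protein (50 nM final) preincubated 30 min at room temperature with biotinylated H3(1-18)K9me3 peptide (50 nM) in PBS pH 7.4, 0.01% Tween-20, then compound added for 30 min. AlphaScreen streptavidin donor/nickel chelate acceptor beads (10 ug/mL final), 30 min dark, luminescence read.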
CtBP-E1A inh – CtBP/E1A binding inhibition. AlphaScreen GST-E1A/His-CtBP binding, 1536-well; active compounds read low. activity change, % (concentration not given with the values). actives 0.49% (n = 340,000). AID 651724; in the data active = activity change below about -65%; inconclusive = mostly about -30% to -63%
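Protein mix (5X: 125 nM each GST-E1A, His-CtBP) was incubated with pinned compound 2 h at 37 deg C in dark, in 50 mM Tris pH 8.0 buffer with 300 mM NaCl. Glutathione donor and nickel acceptor beads followed; AlphaScreen signal read after 1 h.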
G9a inh – blocks human histone lysine methyltransferase G9a. Q96KQ7. G9a H3K9 monomethylation, AlphaScreen, 2 h. Potency, µM (doses to about 102 µM), hits mostly inhibitors. actives 8.8% (n = 350,000). AID 504332; also: nearly all actives have a fitted effect of over 75% in size
Target sequence (Q96KQ7 913-1193 limits assumed): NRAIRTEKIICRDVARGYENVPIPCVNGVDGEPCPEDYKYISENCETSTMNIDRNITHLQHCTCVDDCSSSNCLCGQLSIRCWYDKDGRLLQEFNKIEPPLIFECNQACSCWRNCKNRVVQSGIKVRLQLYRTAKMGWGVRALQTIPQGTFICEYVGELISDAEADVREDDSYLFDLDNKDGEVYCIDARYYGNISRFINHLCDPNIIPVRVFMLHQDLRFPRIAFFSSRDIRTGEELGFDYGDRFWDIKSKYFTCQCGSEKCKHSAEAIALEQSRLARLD
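Signal arises when biotinylated H3K9 peptide, once monomethylated, bridges streptavidin donor and antibody-captured acceptor beads. Enzyme at 20 nM was preincubated 15 min with test compounds; peptide 500 nM and SAM 20 uM then reacted for 2 h.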
BAZ2B block – inhibitors of human BAZ2B bromodomain | actives 4.4% (n = 360,000) | Potency, µM (titrated, usually from 114 µM), hits mostly inhibitors | AID 504333 | AlphaScreen BAZ2B-H3K14Ac peptide displacement | Q9UIF8; also: nearly all actives have a fitted effect of over 60% in size
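AlphaScreen luminescence quantifies BAZ2B engagement of H3K14Ac peptide; the protein and biotinylated peptide are both at 50 nM final, buffer PBS pH 7.4 with 0.01% Tween-20, all steps at room temperature.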
Of the large screens only hits and unclear results are named; the others gave an inactive call; ! = not confirmed by another sample. Unless noted, calls follow the shape of the dose curve; as a rule, active = well fitted inhibition curve with a large enough effect; inconclusive = small, poorly fitted or top-dose-only effect; inactive = no such curve, though single readings can be large or run the other way.

Cn1c(C(=O)Nc2ccccc2)cc2sccc21	G9a inh 1.6µM, BAZ2B block inconclusive
COc1ccccc1N1CCN(C(=O)c2ccccc2SCC(=O)N2CCCC2)CC1	G9a inh 79µM
CCOC(=O)C(=O)NNc1ccc(Cl)cc1	G9a inh inconclusive
O=C1/C(=C\c2ccccc2)SC(=S)N1CCC(=O)N1CCCCC1CCO (stereo not drawn)	G9a inh inconclusive, BAZ2B block inconclusive
COc1cc(C(=O)N2CCN(Cc3ccc4c(c3)OCO4)CC2)cc(OC)c1OC	JMJD2A Tudor inh 0.89µM, HP1b chromo inh inconclusive, G9a inh 20µM, BAZ2B block 79µM
CCOc1c(Cl)cc(CNc2ccc3[nH]c(=O)[nH]c3c2)cc1OC	JMJD2A Tudor inh inconclusive, G9a inh 3.5µM (no result: Six1-Eya2 inh, CtBP-E1A inh)
FC(F)(F)c1cccc(N2Cc3ccccc3C2)c1	none
CCC(c1nnnn1CCc1ccccc1)N1CCN(c2ccc(OC)cc2)CC1 (stereo not drawn)	G9a inh 11µM, BAZ2B block inconclusive
CCCCOc1ccc(C(=O)NN2CCOCC2)cc1	none (no result: G9a inh, BAZ2B block)
S=C(Nc1ccccc1)Nc1nc2ccccc2n1CCOc1ccc(Cl)cc1	JMJD2A Tudor inh inconclusive, HP1b chromo inh inconclusive, BAZ2B block 7.1µM
COCCOC(=O)c1[nH]c2c(c1C)C(=O)CC(c1ccco1)C2 (stereo not drawn)	JMJD2A Tudor inh 45µM, HP1b chromo inh 50µM, G9a inh 50µM, BAZ2B block 50µM
Cc1ccc(Nc2c(-c3ccc(C)cc3)nc3c(C)cccn23)cc1	JMJD2A Tudor inh inconclusive, HP1b chromo inh inconclusive, G9a inh 11µM (no result: Six1-Eya2 inh, CtBP-E1A inh, BAZ2B block)
O=C(CSc1nc2ccc(Nc3nc(N4CCOCC4)nc(N4CCOCC4)n3)cc2s1)N1CCOCC1	none
CCOC(=O)C(C)On1c(-c2cccc(Cl)c2)nc2ccc([N+](=O)[O-])cc21 (stereo not drawn)	BAZ2B block inconclusive
Cc1ccccc1OCC(=O)Nc1c(C)ccc2nsnc12	none (no result: Six1-Eya2 inh, CtBP-E1A inh)
Cc1c(Cl)cccc1NC(=O)c1ncn[nH]1	Six1-Eya2 inh inconclusive, JMJD2A Tudor inh 25µM, G9a inh 11µM, BAZ2B block 20µM
CC(NC(=O)COc1ccc(Br)cc1)C(=O)O (stereo not drawn)	G9a inh inconclusive
O=[N+]([O-])c1ccc(Cl)c(C2Nc3cccc4cccc(c34)N2)c1	Six1-Eya2 inh inconclusive, JMJD2A Tudor inh 25.1µM, HP1b chromo inh inconclusive, G9a inh 12.6µM, BAZ2B block 17.8µM
C=C1c2ccccc2O[C@H](C(=O)OCC)C1OC (mixture of isomers)	none (no result: Six1-Eya2 inh, JMJD2A Tudor inh, HP1b chromo inh, CtBP-E1A inh, BAZ2B block)
COc1cccc(N2CC(NC(=O)c3ccc(S(=O)(=O)N4CCCC4)cc3)CC2=O)c1 (stereo not drawn)	none (no result: Six1-Eya2 inh, CtBP-E1A inh)
O=C(c1ccc([N+](=O)[O-])cc1[N+](=O)[O-])N1CCc2ccccc21	BAZ2B block inconclusive (no result: G9a inh)
COc1ccc(C)cc1NC(=O)c1ccc2c(c1)CCN2S(=O)(=O)c1ccc(Cl)cc1	none (no result: Six1-Eya2 inh, CtBP-E1A inh)
COc1cc(C2C(C(C)=O)=C(O)C(=O)N2CCc2c[nH]c3ccccc23)ccc1O (stereo not drawn)	JMJD2A Tudor inh 100µM, G9a inh 50µM, BAZ2B block inconclusive
CCOC(=O)c1sc2ccccc2c1OC(=O)c1ccc(C)cc1	none
CC1CCc2[nH]c3ccc(C(=O)N4CCCC(C(F)(F)F)C4)cc3c2C1 (stereo not drawn)	JMJD2A Tudor inh inconclusive, G9a inh 35.5µM, BAZ2B block 31.6µM
CCOc1cccc(C(=O)Nc2ccc(-c3nc4ncccc4o3)cc2C)c1	none (no result: Six1-Eya2 inh, CtBP-E1A inh)
Cc1nc2scc(C)n2c(=O)c1S(=O)(=O)Nc1ccc(N2CCN(C(=O)C(C)C)CC2)cc1	JMJD2A Tudor inh 40µM! (no result: CtBP-E1A inh)
CC(O)CC(C(=O)NNc1ccccc1)C(=O)NNc1ccccc1 (stereo not drawn)	G9a inh 3.2µM
c1ccc(CSc2nnc(SCc3ccccn3)s2)nc1	none
O=C(NCCc1ccccc1)c1ccc2c(c1)N(Cc1ccccc1Cl)C(=O)c1ccccc1S2	none (no result: Six1-Eya2 inh, CtBP-E1A inh)
CCSC(=O)N=Nc1ccc(O)cc1	JMJD2A Tudor inh 56µM, HP1b chromo inh inconclusive (no result: G9a inh, BAZ2B block)
O=S(=O)(Nc1cccc(-c2ccc(N3CCCCCC3)nn2)c1)c1ccc(F)cc1	JMJD2A Tudor inh inconclusive, BAZ2B block inconclusive
O=C1c2ccccc2C2=Nc3ccccc3SC(c3ccc(Cl)cc3)C12 (stereo not drawn)	Six1-Eya2 inh inconclusive, JMJD2A Tudor inh inconclusive, HP1b chromo inh inconclusive, G9a inh 11µM, BAZ2B block 10µM
